Assay [1] in a line: Quantitative High-Throughput drug screen in 47 multiple myeloma cell lines against the NCATS MIPE library collection: Delta47_JCRB cell viability assay (AID 1918925; further: nearly all actives have a fitted effect of over 45% in size). In short, it runs like this: (§1)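 Approved and investigational drugs from MIPE 4.0 were added by pin tool to 500 cells per well. After 48 hours at 37C, ATP-based CellTiter-Glo luminescence indicated remaining viability.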

The nature of assay [2]: Quantitative High-Throughput drug screen in 47 multiple myeloma cell lines against the NCATS MIPE library collection: AMO1_DSMZ cell viability assay (AID 1918927; further: nearly all actives have a fitted effect of over 30% in size). In a few lines: as §1
Assay [3] is described as follows: Quantitative High-Throughput drug screen in 47 multiple myeloma cell lines against the NCATS MIPE library collection: ARP1_JJKsccF8 cell viability assay (AID 1918928; further: nearly all actives have a fitted effect of over 40% in size). In a few lines: (§2)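 Here, 48 h treatment with MIPE 4.0 agents at 37 °C preceded an ATP luminescence read. Plating density was 500 cells per well.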
Assay [4] can be described thus: Quantitative High-Throughput drug screen in 47 multiple myeloma cell lines against the NCATS MIPE library collection: JIM3_ECACC cell viability assay (AID 1918963; further: nearly all actives have a fitted effect of over 35% in size). In short, it runs like this:
(§3)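 CellTiter-Glo luminescence (ATP) after 48 h compound exposure, 37C/5% CO2; 500 cells/well; MIPE 4.0 approved/investigational drugs pinned in; DMSO = 100%, media only = 0% viability.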

Assay [5] can be described thus: Quantitative High-Throughput drug screen in 47 multiple myeloma cell lines against the NCATS MIPE library collection: JJN3_DSMZ cell viability assay (AID 1918966; further: nearly all actives have a fitted effect of over 50% in size). In a few lines:
as §1

Assay [6] can be described thus: Quantitative High-Throughput drug screen in 47 multiple myeloma cell lines against the NCATS MIPE library collection: KMS12BM_JCRB cell viability assay (AID 1918971). Further: nearly all actives have a fitted effect of over 35% in size. In short, it runs like this: as §1
Assay [7] is described as follows: Quantitative High-Throughput drug screen in 47 multiple myeloma cell lines against the NCATS MIPE library collection: EJM_DSMZ cell viability assay (AID 1918926; further: nearly all actives have a fitted effect of over 30% in size). In a few lines:
as §1

Assay [8] in a line: Quantitative High-Throughput drug screen in 47 multiple myeloma cell lines against the NCATS MIPE library collection: Karpas620_DSMZ cell viability assay (AID 1918959). Further: nearly all actives have a fitted effect of over 30% in size. In short, it runs like this: as §3
Assay [9] can be described thus: Quantitative High-Throughput drug screen in 47 multiple myeloma cell lines against the NCATS MIPE library collection: KMM1_JCRB cell viability assay (AID 1918960). Further: nearly all actives have a fitted effect of over 30% in size. In a few lines:
as §2

Assay [10] in a line: Quantitative High-Throughput drug screen in 47 multiple myeloma cell lines against the NCATS MIPE library collection: KHM11_PLB cell viability assay (AID 1918962). Further: nearly all actives have a fitted effect of over 35% in size. In short, it runs like this:
as §3

Assay [11] can be described thus: Quantitative High-Throughput drug screen in 47 multiple myeloma cell lines against the NCATS MIPE library collection: Karpas25_ECACC cell viability assay (AID 1918968; further: nearly all actives have a fitted effect of over 35% in size). In a few lines:
as §1

Assay [12] in a line: Quantitative High-Throughput drug screen in 47 multiple myeloma cell lines against the NCATS MIPE library collection: ARD_JJKsccE7 cell viability assay (AID 1918929). In short, it runs like this:
as §1

Assay [13] in a line: Quantitative High-Throughput drug screen in 47 multiple myeloma cell lines against the NCATS MIPE library collection: KMS27_JCRB cell viability assay (AID 1918970). Further: nearly all actives have a fitted effect of over 30% in size. The note with it: KMS27 myeloma cells, CellTiter-Glo ATP viability, 48 h; viability (% of DMSO): at 45.8 µM (top of the series). In a few lines:
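Myeloma cells (500 per well) were exposed to MIPE 4.0 compounds for 48 h at 37 °C, 5% CO2; viability was read as ATP luminescence with CellTiter-Glo, normalized to DMSO-only (100%) and media-only (0%) wells.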
On the technique in general: ATP-based viability assays read luminescence as a measure of living cells.

Assay [14] in a line: Quantitative High-Throughput drug screen in 47 multiple myeloma cell lines against the NCATS MIPE library collection: JIM1_ECACC cell viability assay (AID 1918964). In a few lines:
as §1

Assay [15] is described as follows: Quantitative High-Throughput drug screen in 47 multiple myeloma cell lines against the NCATS MIPE library collection: INA6_PLB cell viability assay (AID 1918965; further: nearly all actives have a fitted effect of over 55% in size). In short, it runs like this:
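Myeloma cells (500 per well) were exposed to MIPE 4.0 compounds by pin transfer and incubated 48 hours at 37C, 5% CO2. Viability was read as ATP by CellTiter-Glo luminescence, normalised to DMSO (100%) and media-only (0%) wells.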

Assay [16] is described as follows: Quantitative High-Throughput drug screen in 47 multiple myeloma cell lines against the NCATS MIPE library collection: H1112_PLB cell viability assay (AID 1918967; further: nearly all actives have a fitted effect of over 30% in size). In a few lines:
as §1

SMILES strings stand for the structures. Records with an inconclusive call do not appear. Calls of active or inactive are those of the source. The call rests on the fitted dose curve; in most records, active means well fitted curve in the direction sought with a large enough effect; inconclusive means small, poorly fitted or top-dose-only effect, or another doubt; inactive means no such curve, though single readings can be large; an effect the other way counts as inactive or inconclusive.
Potency means the concentration at half of the fitted maximal effect.

Consider `COC(=O)[C@H](c1ccccc1Cl)N1CCc2sccc2C1`, for which the Potency entry in [1], in assay [3], in assay [4] and in assay [6] was “inactive” each time. Moreover, the Potency is 26.4 µM (active) in assay [2] and 20.9 µM (active) in assay [5].

In the case of `OC[C@H]1O[C@@H](Oc2ccc(O)cc2)[C@H](O)[C@@H](O)[C@H]1O`, the Potency result in assay [1], in [7], in assay [8], in [9], in assay [10] and in [11] was “inactive” in each case. In addition, the Potency in assay [4] is 10.5 µM (active).

Turning to `CC(C)(F)C[C@H](N[C@@H](c1ccc(-c2ccc(S(C)(=O)=O)cc2)cc1)C(F)(F)F)C(=O)NC1(C#N)CC1`, the Potency result in [1], in assay [2], in [3], in [12], in assay [8] and in assay [13] was “inactive” in each case. The Potency in [4] was 0.0833 µM (active).

In the case of `COc1ccc(-c2cc(=O)c3c(O)cc(O[C@@H]4O[C@H](CO[C@@H]5O[C@@H](C)[C@H](O)[C@@H](O)[C@@H]5O)[C@@H](O)[C@H](O)[C@@H]4O)cc3o2)cc1O`, the Potency in [1] was 14.8 µM (active); in assay [4], 16.6 µM (active); in assay [15], 26.4 µM (active); in assay [16] it was 13.2 µM (active). Moreover, the Potency entry in [2], in [3], in assay [12], in assay [9], in assay [14] and in assay [13] was “inactive” each time.

In the case of `Oc1cc(O)cc(C=Cc2ccc(O)c(O)c2)c1`, the Potency in assay [1] is 4.69 µM (active); in assay [2], 11.8 µM (active); in [12], 9.35 µM (active); in [8], 5.26 µM (active); in [9] it was 13.2 µM (active); in [4] it was 14.8 µM (active). Besides, the Potency in [14] was 16.6 µM (active); in assay [15] it was 2.96 µM (active); in assay [5], 16.6 µM (active); in assay [16], 13.2 µM (active); in [11] it was 7.43 µM (active); in assay [13], 18.7 µM (active).

`CCCCC[C@H](O)C=C[C@H]1[C@H](O)CC(=O)[C@H]1CCCCCCC(=O)O`: the Potency entry in assay [1], in assay [2], in [8], in assay [9] and in assay [14] was “inactive” in each case. Moreover, the Potency is 23.5 µM (active) in assay [3], 7.43 µM (active) in assay [5] and 23.5 µM (active) in assay [11].

As for `CC(=O)NCCC(=O)N[C@@H](CCC(N)=O)C(=O)N[C@@H](CO)C(=O)N[C@@H](CCC(N)=O)C(=O)N[C@@H](CCC(N)=O)C(=O)N[C@H](C(=O)N[C@@H](Cc1ccccc1)C(=O)N[C@]1(C)CCCCCCC=CCCC[C@@](C)(C(=O)N[C@@H](CCC(N)=O)C(=O)N[C@@H](CC(N)=O)C(N)=O)NC(=O)[C@H](CC(C)C)NC(=O)[C@H](CC(C)C)NC(=O)[C@@H](CCCNC(=N)N)NC(=O)[C@H](Cc2c[nH]c3ccccc23)NC(=O)[C@H](CC(C)C)NC(=O)[C@H](CC(N)=O)NC1=O)[C@H](C)O`, the Potency was 20.9 µM (active) in assay [1]; 18.7 µM (active) in assay [7]; 20.9 µM (active) in assay [3]; 18.7 µM (active) in assay [10]; 20.9 µM (active) in [4]; 7.43 µM (active) in [14]. Moreover, the Potency is 20.9 µM (active) in [15], 14.8 µM (active) in assay [5], 26.4 µM (active) in assay [11] and 9.35 µM (active) in assay [6]. In addition, the Potency entry in assay [12], in assay [8] and in assay [9] was “inactive” throughout.

In the case of `O=C(c1ccc(F)c(F)c1Nc1ccc(I)cc1F)N1CC(O)([C@H]2CCCCN2)C1`, the Potency was 20.9 µM (active) in [1]; 3.32 µM (active) in assay [2]; 10.5 µM (active) in assay [12]; 0.105 µM (active) in [8]; 0.0372 µM (active) in assay [10]; 14.8 µM (active) in [4]. Besides, the Potency is 10.5 µM (active) in [15], 16.6 µM (active) in assay [16], 16.6 µM (active) in assay [11] and 23.5 µM (active) in assay [6].

For `COc1cc(C=CC(=O)O)ccc1O`, the Potency result in assay [1], in [7], in [12], in assay [8], in assay [9] and in assay [10] was “inactive” in each case. Besides, the Potency entry in assay [5] and in assay [13] was “inactive” in each case.

For `CC(C)C[C@@H](C(=O)N[C@H](C(=O)OC1CCCC1)c1ccccc1)[C@H](O)C(=O)NO`, the Potency is 20.9 µM (active) in [1]; 14.8 µM (active) in assay [3]; 4.69 µM (active) in assay [12]; 5.26 µM (active) in assay [8]; 5.26 µM (active) in assay [4]; 2.64 µM (active) in assay [13]. Further, the Potency in assay [6] is 18.7 µM (active). The Potency entry in [2] is “inactive”.

Consider `Cc1ccc(S(=O)(=O)OCC(=O)Nc2ccc(C(=O)O)c(O)c2)cc1`, for which the Potency in [1] was 16.6 µM (active); in assay [4], 23.5 µM (active); in [15], 13.2 µM (active); in assay [5] it was 16.6 µM (active); in [11], 20.9 µM (active). Also, the Potency entry in assay [2], in assay [3], in [12], in assay [8] and in assay [9] was “inactive” in each case.

Turning to `CCC[C@@H](NC(=O)[C@@H]1[C@H]2CCC[C@@H]2CN1C(=O)[C@@H](NC(=O)[C@@H](NC(=O)c1cnccn1)C1CCCCC1)C(C)(C)C)C(=O)C(=O)NC1CC1`, the Potency in assay [1] was 14.8 µM (active); in [2] it was 18.7 µM (active); in [8] it was 18.7 µM (active); in [11] it was 18.7 µM (active). Besides, the Potency result in [7] and in assay [13] was “inactive” in each case.

Regarding `O=C(O)C1=NC(C(=O)O)CC(C=CN2c3cc(O)c(OC4OC(CO)C(O)C(O)C4O)cc3CC2C(=O)O)=C1` (stereo unspecified), the Potency result in assay [1], in [7], in [8], in [9], in assay [4] and in assay [14] was “inactive” throughout. The Potency result in [15], in [16] and in [11] was “inactive” each time.

For `O=C(c1ccc(C=Cc2n[nH]c3ccccc23)cc1)N1CCNCC1`, the Potency is 3.32 µM (active) in assay [1]; 20.9 µM (active) in [7]; 13.2 µM (active) in assay [3]; 1.32 µM (active) in [12]; 5.26 µM (active) in assay [9]; 0.833 µM (active) in assay [10]. Further, the Potency was 2.64 µM (active) in assay [4]; 3.72 µM (active) in [14]; 3.32 µM (active) in [15]; 18.7 µM (active) in assay [5]; 3.72 µM (active) in [11].

In the case of `C=CCc1cccc(C=NNC(=O)CN2CCN(Cc3ccccc3)CC2)c1O`, the Potency is 18.7 µM (active) in [1]; 5.26 µM (active) in [2]; 9.35 µM (active) in [3]; 9.35 µM (active) in [12]; 9.35 µM (active) in assay [8]; 5.26 µM (active) in assay [9]. Moreover, the Potency in assay [10] was 20.9 µM (active); in [14], 5.26 µM (active); in [15], 14.8 µM (active); in [11] it was 18.7 µM (active); in assay [13] it was 5.26 µM (active).

The values above are taken from PubChem BioAssay (NCATS).
